Assay [1] is described as follows: Primary qHTS for inhibitors of La Crosse Virus (LACV) - induced cell death in SH-SY5Y cells (AID 1508616).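 Further: top concentration of the series differs between compounds; 0% = infected DMSO wells and 100% = uninfected DMSO wells; higher means more rescue of cells from virus-induced death.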 The essentials:
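Readout was luminescence from ATPLite 1step added after a 6-day LACV infection (0.01 MOI) of SH-SY5Y cells that had received pin-transferred compound 24 hr after seeding.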

Assay [2] concerns the target Calcium and integrin-binding protein 1 (Homo sapiens) (UniProt Q99828). As to the kind of experiment: Validation qHTS for Identification of Calcium Integrin Binding protein 1 (CIB1) Competitor (AID 1508618). Further: on the % scale 0 is the no-effect control and ±100 the full control effect. In a few lines: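 CIB1-GST (1 uM final) incubated 15 min at room temperature with compounds (up to 114 uM), then FITC-labelled alphaIIb peptide (100 nM) added. FP read (Ex 480/Em 540) after 15 min, pH 7.4 buffer containing 5 mM CaCl2.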

The target is the same in assay [3]. As to the kind of experiment: Primary qHTS for Identification of Calcium Integrin Binding Protein 1 (CIB1) Competitor (AID 1508620).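 Further: GST tagged CIB1 binding a fluorescein labelled alphaIIb integrin peptide tracer; top concentration of the series differs between compounds; on the % scale 0 is the no-effect control and ±100 the full control effect.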 In a few lines:
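Fluorescence polarization competition: CIB1-GST (1 uM final) preincubated with compound 15 min at room temperature, then FITC-labeled alphaIIb peptide (100 nM final) added for another 15 min. Polarization read at Ex 480/Em 540.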

Assay [4] in a line: Primary qHTS for small molecule stabilizers of the endoplasmic reticulum resident proteome: Secreted ER Calcium Modulated Protein (SERCaMP) assay (AID 1508630). Further: on the % scale 0 is the no-effect control and ±100 the full control effect. The essentials:
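GLuc-SERCaMP-expressing SH-SY5Y cells, pretreated 16 h with compound, are challenged with thapsigargin to empty ER calcium stores; after 4 h, coelenterazine is added directly to the medium and luminescence is imaged.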

Assay [5] is described as follows: A High-Content qHTS Against Drug Library for the Identification of Small Molecules that Inhibit DYT1 Early Onset Primary Dystonia-Associated Cell Pathology (AID 1645839; calls by dose curve; further: series mostly up to about 46 µM). In a few lines: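 Readout: %pathology, the punctate EGFP-TorsinA distribution from imaging, as the primary channel and cell count as the toxicity counterscreen. HEK293 Flp-In cells expressing delE TorsinA were induced with tetracycline and treated with compound for 48 h.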

Assay [6] is described as follows: Counterscreen qHTS for small molecule stabilizers of the endoplasmic reticulum resident proteome: GLuc-NoTag assay (AID 1508627).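 Further: SH-SY5Y cells given compound then 100 nM thapsigargin to empty ER calcium; series mostly up to about 76 µM; 0% = thapsigargin alone and -100% = DMSO vehicle control.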 In a few lines: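 SH-SY5Y cells stably expressing constitutively secreted GLuc (no SERCaMP tag) were pre-incubated 5 h, treated with compound for 19 h, then 100 nM thapsigargin for 4 h at 37C; medium GLuc read by coelenterazine luminescence.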

Assay [7] is described as follows: Confirmatory qHTS for small molecule stabilizers of the endoplasmic reticulum resident proteome: Secreted ER Calcium Modulated Protein (SERCaMP) assay (AID 1508628). Further: nearly all actives have a fitted effect of over 40% in size. Further: potency means the concentration at half of the fitted maximal effect. In a few lines: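 We seeded SH-SY5Y-GLuc-SERCaMP cells, added compounds (three concentrations in the primary run, eleven up to 76.6 uM in confirmation), incubated 16 h, depleted ER calcium with thapsigargin, and read luciferase 4 h later.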

Assay [8] in a line: Cell Viability qHTS for small molecule stabilizers of the endoplasmic reticulum resident proteome (AID 1508629).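 Further: human SH-SY5Y neuroblastoma cells carrying the GLuc-SERCaMP reporter; compound exposure about 46 h in total before the viability read; on the % scale 0 is the no-effect control and ±100 the full control effect.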 As to conditions: cell viability counter-screen, 100 nM thapsigargin for final 4 h.
The target in assay [9] is Cytochrome P450 2D6 (Homo sapiens) (UniProt P10635). The experiment in a line: Cytochrome P450 family 2 subfamily D member 6 (CYP2D6) small molecule antagonists: luciferase biochemical (cell-free) qHTS assay (AID 1645840; active means well fitted curve in the direction sought with a large enough effect in the repeat runs; an effect the other way counts as inactive or inconclusive; further: nearly all actives have a fitted effect of over 55% in size; further: potency means the concentration at half of the fitted maximal effect). In a few lines:
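P450-Glo luminescent screen: recombinant CYP2D6 enzyme–proluciferin substrate mix preincubated with compound 10 min at room temperature, then NADPH regeneration added for 1 h at room temperature. Detection reagent added for 20 min; luciferin light read as relative luminescence units.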

Several values for one entry are separate records, joined by “and”; a condition that tells them apart may be missing. Equal values may be shown once. Results filed as inconclusive are left out. Values without a mark were called inactive. Activity calls are given as the source filed them. Unless noted, the call rests on the fitted dose curve; in most records, active means well fitted curve in the direction sought with a large enough effect; inconclusive means small, poorly fitted or top-dose-only effect, or another doubt; inactive means no such curve, though single readings can be large; an effect the other way counts as inactive or inconclusive.

Chain of Cytochrome P450 2D6 (Homo sapiens) (P10635 whole entry, looked up): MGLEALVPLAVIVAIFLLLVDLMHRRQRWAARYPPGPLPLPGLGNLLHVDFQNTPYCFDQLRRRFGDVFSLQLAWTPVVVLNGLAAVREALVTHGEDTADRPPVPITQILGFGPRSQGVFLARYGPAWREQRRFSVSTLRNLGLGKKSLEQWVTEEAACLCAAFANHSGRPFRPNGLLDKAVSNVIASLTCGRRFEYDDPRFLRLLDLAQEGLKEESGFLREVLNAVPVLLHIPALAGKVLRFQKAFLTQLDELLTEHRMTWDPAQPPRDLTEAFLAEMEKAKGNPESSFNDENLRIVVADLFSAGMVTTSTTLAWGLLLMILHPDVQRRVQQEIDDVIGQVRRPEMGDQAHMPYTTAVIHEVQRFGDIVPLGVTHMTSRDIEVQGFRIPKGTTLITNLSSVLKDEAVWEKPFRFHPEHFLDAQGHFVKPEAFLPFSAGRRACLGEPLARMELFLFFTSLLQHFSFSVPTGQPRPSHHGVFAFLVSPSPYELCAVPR
Chain of Calcium and integrin-binding protein 1 (Homo sapiens) (Q99828 whole entry, looked up): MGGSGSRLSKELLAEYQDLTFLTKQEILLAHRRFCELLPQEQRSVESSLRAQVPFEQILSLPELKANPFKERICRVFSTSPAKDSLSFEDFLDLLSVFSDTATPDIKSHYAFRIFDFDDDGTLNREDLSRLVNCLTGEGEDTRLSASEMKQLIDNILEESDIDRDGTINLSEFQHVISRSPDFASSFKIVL

Turning to `NC(CO)C(=O)NNCc1ccc(O)c(O)c1O` (stereo not drawn), the Potency result in assay [1], in assay [2], in [3], in assay [4] and in assay [5] was “inactive” throughout.

Regarding `Nc1nnc(-c2cccc(Cl)c2Cl)c(N)n1`, the Potency result in [1], in assay [2], in assay [3] and in assay [4] was “inactive” throughout.

For `CC12CC3CC(C)(C1)CC(N)(C3)C2`, the Potency entry in [1], in assay [2], in assay [3], in assay [6], in assay [4] and in assay [9] was “inactive” in each case. For the same molecule, in [7], the Potency was 11.2 µM (active) and 39.8 µM (active). Further, the max response in assay [8] is 23.1%.

In the case of `CCCNCC(O)COc1ccccc1C(=O)CCc1ccccc1` (stereo not drawn), the Potency result in assay [1], in assay [2], in [3], in assay [6], in assay [7] and in assay [4] was “inactive” in each case.

Regarding `CC(C)(Oc1ccc(C2CC2(Cl)Cl)cc1)C(=O)O` (stereo not drawn), the Potency result in assay [1], in assay [2], in [3], in [4], in [5] and in assay [9] was “inactive” each time.

Turning to `NCCc1cnc[nH]1`, the Potency entry in [1], in assay [2], in [4] and in assay [5] was “inactive” throughout.

As for `O=C(c1ccc(OCCN2CCCCC2)cc1)c1c(-c2ccc(O)cc2)sc2cc(O)ccc12`, the Potency result in assay [1], in assay [2], in assay [6] and in assay [7] was “inactive” each time.

Consider `O=C(C1CCCCC1)N1CC(=O)N2CCc3ccccc3C2C1` (stereo not drawn), for which the Potency entry in assay [1], in [2], in [4] and in assay [5] was “inactive” in each case.

For the molecule `CNCCCC12CCC(c3ccccc31)c1ccccc12`, the Potency entry in assay [1], in assay [2] and in [4] was “inactive” each time.

Take `CC(=O)OCC(CCn1cnc2cnc(N)nc21)COC(C)=O`: the Potency result in [1], in [2], in assay [4], in assay [5] and in [9] was “inactive” in each case.

For `CN(C)CCC=C1c2ccccc2C=Cc2ccccc21`, the Potency result in [1], in assay [2] and in assay [6] was “inactive” throughout. In addition, the Potency in assay [9] was 3.89 µM (active) and 8.49 µM (active).

Regarding `CCc1cccc2c3c([nH]c12)C(CC)(CC(=O)O)OCC3` (stereo not drawn), the Potency result in assay [1], in [2] and in assay [4] was “inactive” throughout.

On to `COc1ccc(C2CNC(=O)C2)cc1OC1CCCC1` (stereo not drawn), for which the Potency entry in [1], in assay [2], in assay [3], in assay [4] and in [9] was “inactive” throughout.

Turning to `Nc1nc2c(ncn2COC(CO)CO)c(=O)[nH]1`, the Potency entry in assay [1], in [2], in assay [3] and in assay [9] was “inactive” in each case.

Take `O=c1[nH]cc(F)c(=O)[nH]1`: the Potency entry in assay [1], in [2], in [3], in [4] and in [9] was “inactive” throughout.

As for `CN(C)CCOC(c1ccccc1)c1ccccc1`, the Potency entry in assay [1], in [2], in assay [4] and in assay [5] was “inactive” throughout.

`Cc1cc(C(C)(C)C)cc(C)c1CC1=NCCN1`: the Potency entry in assay [1], in assay [2], in assay [4] and in assay [5] was “inactive” throughout. In assay [9], the Potency was 4.36 µM (active).

On to `COc1cc2c(c(OC)c1OC)-c1ccc(OC)c(=O)cc1[C@@H](NC(C)=O)CC2`, for which the Potency result in [1], in [2], in assay [3], in assay [4] and in assay [9] was “inactive” in each case.

Regarding `COc1nc(C)nc(Cl)c1NC1=NCCN1`, the Potency entry in assay [1], in assay [2], in assay [3] and in assay [9] was “inactive” throughout.

In the case of `COc1ccc2[nH]cc(CCNC(C)=O)c2c1`, the Potency entry in assay [1], in assay [2], in [4], in assay [5] and in assay [9] was “inactive” throughout.

Regarding `CN(CCOc1ccc(NS(C)(=O)=O)cc1)CCc1ccc(NS(C)(=O)=O)cc1`, the Potency result in [1], in assay [2], in assay [4] and in [5] was “inactive” in each case.

Turning to `O=C1Cc2cc(CCN3CCN(c4nsc5ccccc45)CC3)c(Cl)cc2N1`, the Potency result in assay [1], in assay [2], in [3] and in assay [4] was “inactive” in each case. The Potency in assay [9] is 9.77 µM (active).

For `NCCS(=O)(=O)O`, the Potency result in [1], in assay [2], in assay [4] and in assay [5] was “inactive” each time.

Regarding `CN1CCC(=C2c3ccccc3CC(=O)c3sccc32)CC1`, the Potency entry in assay [1], in assay [2], in [6] and in assay [4] was “inactive” in each case. Besides, the Potency in assay [7] was 20 µM (active) and 25.1 µM (active); in assay [9] it was 1.38 µM (active). The max response in assay [8] was 19.1%.

Consider `CCCCc1oc2ccccc2c1C(=O)c1cc(I)c(OCCN(CC)CC)c(I)c1`, for which the Potency entry in assay [1], in assay [2], in assay [6], in assay [7] and in assay [4] was “inactive” in each case. Further, the max response in [8] was 10.4%.

As to `CC#C[C@]1(O)CC[C@H]2[C@@H]3CCC4=CC(=O)CCC4=C3[C@@H](c3ccc(N(C)C)cc3)C[C@@]21C`, the Potency entry in [1], in [2] and in [4] was “inactive” throughout.

Take `CCOC(=O)c1ncn2c1CN(C)C(=O)c1cc(F)ccc1-2`: the Potency entry in assay [1], in [2], in assay [4] and in assay [9] was “inactive” throughout.

Consider `CCOC(=O)C(C)(C)Oc1ccc(Cl)cc1`, for which the Potency entry in assay [1], in assay [2], in [4] and in assay [5] was “inactive” in each case.

For `Nc1ccn([C@H]2CC[C@@H](CO)O2)c(=O)n1`, the Potency result in assay [1], in [2], in [3], in assay [4] and in assay [9] was “inactive” in each case.

For the molecule `Fc1ccc([C@@H]2CCNC[C@H]2COc2ccc3c(c2)OCO3)cc1`, the Potency result in assay [1], in [2] and in assay [4] was “inactive” each time.

On to `CCC1(C)CC(=O)NC1=O` (stereo not drawn), for which the Potency result in assay [1], in [2], in assay [4], in [5] and in assay [9] was “inactive” each time.

`CN1C2CCC1CC(OC(=O)C(CO)c1ccccc1)C2` (stereo not drawn): the Potency result in [1], in assay [2] and in assay [4] was “inactive” throughout. The Potency in assay [7] is 39.8 µM (active). Further, the max response in assay [8] was -15.7% and 13.4%.
